Screens: PubChem, National Center for Advancing Translational Sciences (NCATS)
Sampled rows, rich in hits. Any-hit rate of the full collection: about 9.3%.
Rab9 prom act: qHTS Assay for Rab9 Promoter Activators | Huh7 Rab9 promoter-luciferase reporter, luminescence, 24 h | Potency, µM (highest dose often 9.22 µM), without a hit: top-dose activation, negative = inhibition, usual class: activators | 2.8% of 320,000 active; further: % of control where 0% means no effect; nearly all actives have a fitted effect of over 60% in size
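Using Huh7 cells stably transfected with Rab9 promoter–luciferase, compounds were incubated 24 h at 37 °C, 5% CO2; luciferase luminescence was read 10 min after reagent addition.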
NPC1 promoter act: qHTS Assay for NPC1 Promoter Activators | Huh7 NPC1 promoter luciferase reporter, 24 h | Potency, µM (series often up to 9.22 µM), for inactives: at the highest dose activation, most hits filed as activators | 2.4% of 320,000 active | AID 485313, 2010; further: % of control where 0% means no effect; nearly all actives have a fitted effect of over 60% in size
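NPC1 promoter–luciferase Huh7 cells; 24 h compound; luminescence.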
ELG1 repair inh: qHTS screen for small molecules that inhibit ELG1-dependent DNA repair in human embryonic kidney (HEK293T) cells expressing luciferase-tagged ELG1; HEK293T ELG1-luciferase reporter, luminescence, 16 h; DNA damage induced by 5-fluorouridine; Potency, µM (doses to about 46.1 µM), without a hit: at the top dose activity change, negative = inhibition, most hits filed as inhibitors; 2.3% of 330,000 active; AID 504467, 2011; further: on the % scale 0 is the no-effect control and ±100 the full control effect; nearly all actives have a fitted effect of over 55% in size
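HEK293T cells expressing luciferase-tagged ELG1 (2,000/well) received 5-Fluorouridine plus compound or DMSO for 16 hr at 37 °C. Luciferase was read by ONE-Glo luminescence after 30 min at room temperature.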
ELG1 genotox: qHTS screen for small molecules that induce genotoxicity in human embryonic kidney (HEK293T) cells expressing luciferase-tagged ELG1. Potency, µM (highest dose often 46 µM), inactives show top-dose activity change, positive = activation, hits mostly activators. 1.3% of 330,000 active. HEK293T ELG1-luciferase reporter, luminescence, 16 h; further: % of control where 0% means no effect; nearly all actives have a fitted effect of over 60% in size
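Step 1: seed 2,000 HEK293T ELG1-luciferase cells per well. Step 2: add compound or DMSO, incubate 16 hr at 37 °C. Step 3: ONE-Glo, 30 min at room temperature, read luminescence.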
SMN2 splice enh: qHTS Assay for Enhancers of SMN2 Splice Variant Expression; HEK293 SMN2-luciferase splicing reporter, luminescence, 30-36 h; Potency, µM (doses to about 46.1 µM), inactives show at the top dose activity change, positive = activation, actives largely listed as activators; 2.8% of 210,000 active; further: % of control where 0% means no effect; nearly all actives have a fitted effect of over 55% in size
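HEK293 cells carry an SMN2 […]–luciferase reporter in which exon 7 inclusion puts luciferase in frame. Cells were plated 10-12 h before compound addition, then incubated 30-36 h at 37C. ONE-Glo luminescence was read; sodium butyrate at 4.5 mM final served as control.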
FLuc counter: qHTS profiling assay for firefly luciferase inhibitor/activator using purifed enzyme and Km concentrations of substrates (counterscreen for miR-21 project); 6.9% of 360,000 active; AID 588342, 2011; purified FLuc, Km substrates, luminescence inhibition; Potency, µM (highest dose often 57.5 µM), inactives show at the top dose activity change, negative = inhibition, most hits filed as inhibitors;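 further: plate controls were vehicle for no effect and reference inhibitor for full effect; nearly all actives have a fitted effect of over 55% in size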
Target sequence (P08659 whole entry, looked up): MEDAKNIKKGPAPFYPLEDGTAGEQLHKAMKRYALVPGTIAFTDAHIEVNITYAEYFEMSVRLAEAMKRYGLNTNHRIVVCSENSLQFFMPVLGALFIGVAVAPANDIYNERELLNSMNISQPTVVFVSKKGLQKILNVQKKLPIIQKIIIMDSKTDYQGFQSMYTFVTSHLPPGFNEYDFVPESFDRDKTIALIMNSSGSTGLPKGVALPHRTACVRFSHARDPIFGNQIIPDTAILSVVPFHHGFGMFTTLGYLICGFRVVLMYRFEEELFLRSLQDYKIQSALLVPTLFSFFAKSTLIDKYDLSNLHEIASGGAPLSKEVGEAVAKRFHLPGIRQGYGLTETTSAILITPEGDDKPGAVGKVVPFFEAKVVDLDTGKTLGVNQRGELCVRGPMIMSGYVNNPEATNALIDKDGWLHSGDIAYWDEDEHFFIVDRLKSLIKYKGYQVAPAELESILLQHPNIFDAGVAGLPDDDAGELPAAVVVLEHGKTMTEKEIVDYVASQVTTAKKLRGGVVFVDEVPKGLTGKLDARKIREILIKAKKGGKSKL
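Purified P. pyralis luciferase (10nM final) with 10uM D-luciferin and 10uM ATP (Km levels) in 50mM Tris acetate pH 7.5, 10mM Mg acetate, 0.01% Tween-20, 0.05% BSA; qHTS 6-point titration, ~60 µM downward; luminescence read.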
* marks the source's active call; other numbers are inactive results; ? = inconclusive; nt = not tested or not shown. The call rests on the fitted dose curve; in most records, active means well fitted curve in the direction sought with a large enough effect; inconclusive means small, poorly fitted or top-dose-only effect, or another doubt; inactive means no such curve, though single readings can be large; an effect the other way counts as inactive or inconclusive. Potency means the concentration at half of the fitted maximal effect.

SMILES	Rab9 prom act	NPC1 promoter act	ELG1 repair inh	ELG1 genotox	SMN2 splice enh	FLuc counter
COc1cc(NC(=O)c2ccc(C)cc2)c(OC)cc1NC(=O)CN1CCCCC1	21%	23%	?	-5%	-1%	19µM*
COc1ccc(C(=O)NNC(=O)CCC(=O)Nc2cc(C)on2)cc1	2%	-2%	-2%	2%	8%	?
C=CCN1C(=O)C(CC(=O)O)S/C1=N/N=C/c1ccc(N(CC)CC)cc1 (configuration not stated)	-2%	3%	2%	1%	nt	21µM*
O=C1CC2C(=O)NCCN2C(=NC(=O)c2ccc(Cl)cc2)N1 (configuration not stated)	2%	4%	4%	1%	14%	-2%
COc1cccc(C(=O)N2CCC(C(=O)Nc3cccc(Cl)c3)CC2)c1	nt	nt	nt	nt	-12%	3%
O=C(NCc1ccccc1)c1ccccc1OCC(=O)N1CCCCC1	-9%	1%	-11%	-2%	-11%	0%
CCn1ccnc1CN1CCc2c([nH]c3ccccc23)C1CC(C)C (configuration not stated)	0%	0%	23µM*	-6%	nt	-6%
COc1cc(C2N(C)C(=O)c3ccccc3N2C)ccc1O (configuration not stated)	0%	-4%	3%	-1%	nt	3%
C/C(=N\NC(=O)c1nn(C)c(C)c1Br)c1cccc(NC(=O)c2ccc(F)cc2)c1	?	28%	?	8%	?	1.9µM*
Cc1ccc(NC(=O)C2=C(O)c3ccccc3N(C)S2(=O)=O)cc1	3%	0%	?	0%	17%	15µM*
Cc1ccc(C)c(OCc2cc(C(=O)N3CCC(N4CCCC(O)C4)CC3)no2)c1 (configuration not stated)	4%	-1%	16%	4%	nt	-1%
CC(=O)c1ccc(NC(=O)CSc2nccn2CCc2ccccc2)cc1	?	?	?	?	15%	13µM*
O=C(Nc1cccc(Cl)c1)Nc1cccc(C(=O)O)c1	0.35µM*	0.32µM*	?	-2%	nt	0.48µM*
O=C(CSC1=NS(=O)(=O)c2cc(Cl)ccc2N1)Nc1ccccc1C(F)(F)F	8%	0%	3%	-1%	nt	?
COc1ccc(O)c(/C=N/NC(=S)Nc2cccc(S(=O)(=O)N(C)C)c2)c1	-24%	-12%	?	11%	-59%	11µM*
CN(C)S(=O)(=O)c1ccc(C(=O)Nc2nnc(SCC(=O)NCC3CCCO3)s2)cc1 (configuration not stated)	2%	2%	-1%	5%	nt	-1%
COc1ccc(-c2csc(-c3nc(-c4ccc(Br)s4)cs3)n2)cc1F	nt	nt	nt	nt	-2%	-5%
Cc1ccc(-c2nnc(NCc3nc4ccccc4[nH]3)c3ccccc23)cc1S(=O)(=O)N(C)C	-2%	-1%	10µM*	-12%	-60%	-2%
CCc1ccc(CC2S/C(=C(\C#N)C(C)=O)NC2=O)cc1 (configuration not stated)	-9%	3%	0%	-7%	11µM*	?
O=C(N/N=C/c1cccc([N+](=O)[O-])c1)c1cccs1	?	?	?	?	13µM*	8.5µM*
CCc1ccc(S(=O)(=O)c2cn(CC(=O)Nc3cccc(C)c3)c3ccc(Cl)cc3c2=O)cc1	nt	nt	nt	nt	-1%	-1%
Clc1ccc(/C=N/Nc2nc(Cl)nc3ccccc23)cc1	15%	3%	?	?	29%	13µM*
N/C(=N\OC(=O)c1ccccc1)c1ccn[nH]1	3.5µM*	2.2µM*	?	10µM*	nt	6.7µM*
CCc1ccc(C(=O)/C=C/Nc2ccc(S(=O)(=O)Nc3cnc4ccccc4n3)cc2)cc1	12%	18%	?	14%	nt	?
NC(=O)c1ccccc1OCC(=O)Nc1ccc2c(c1)CCC2	?	22%	?	6%	nt	15µM*
COCCn1c(C)cc(O)c(C(c2ccc(C)cc2)N2CCCCC2)c1=O (configuration not stated)	nt	nt	nt	nt	nt	3%
O=C(Nc1ccc2c(c1)OCCO2)c1ccccc1F	0.56µM*	0.79µM*	?	1.8µM*	13µM*	3.4µM*
